Consider 13 compounds from PubChem BioAssay (NCATS).

The nature of test [1]: P-glycoprotein substrates identified in KB-3-1 adenocarcinoma cell line, qHTS therapeutic library screen (AID 1346986). Note: nearly all actives have a fitted effect of over 60% in size. The protocol: The ATP-binding cassette transporters P-glycoprotein (P-gp) is known to limit brain penetration of many chemotherapy drugs. […] We used the CellTiter-Glo viability assay to test library compounds against the parental KB-3-1 human cervical adenocarcinoma cell line and the colchicine-selected sub-line KB-8-5-11 that over-expresses P-gp. KB-8-5-11 cells were also tested in the presence of a P-gp inhibitor (tariquidar) to assess reversability of transporter-mediated resistance. Of the tested compounds, a total of 90 P-gp substrates were identified including 55 newly identified P-gp substrates. Substrates were confirmed using an orthogonal killing assay against HEK-293 cells transfected with P-gp. As exemplars, we confirmed that AT7159 (cyclin-dependent kinase inhibitor); AT9283, (Janus kinase 2/3 inhibitor); ispinesib (kinesin spindle protein inhibitor); gedatolisib (PKI-587, phosphoinositide 3-kinase/mammalian target of rampamycin inhibitor); GSK-690693 (AKT inhibitor); and KW-2478 (heat shock protein 90 inhibitor) were substrates , and direct ATPase stimulation was assessed. ABCG2 was also found to confer high levels of resistance to AT9283, GSK-690693 and gedatolisib, while ispinesib, AT7519 and KW-2478 were weaker substrates.
The HeLa derivative cell line, KB-3-1, and its colchicine-selected, P-gp-overexpressing subline, KB-8-5-11 were maintained in DMEM with 10% FCS and Pen/Strep with glutamine at 37 degree C in 5% CO2. For KB-8-5-11 cells, colchicine was added to the medium at a concentration of 100 ng/mL. HEK-293 cells transfected with empty vector (pcDNA) or vector containing human ABCB1 (MDR-19) or ABCG2 (R-5) have been described previously (Robey, Lin, Qiu, Chan & Bates, 2011) and were maintained in EMEM supplemented with 10% FCS, Pen/Strep and glutamine with 2 mg/ml G418 to select for the expression of the transporter. Cultures were confirmed to be free of mycoplasma infection using the MycoAlert Mycoplasma Detection Kit (Lonza, Walkersville, MD). For the screen, assay medium was identical to culture medium except for KB-8-5-11 where colchicine was excluded from the medium.
All cell lines were plated into 1536-well plates at 500 cells/well in 5 uL media. Compounds were then pinned in dose-response using a 1536-head pin tool (Kalypsis, San Diego, CA) and plates were incubated at 37 degree C in 5% CO2 for an additional 72 h. CellTiter-Glo reagent (Promega) was dispensed into the wells, incubated for 5 min and luminescence was read on a ViewLux instrument (Perkin-Elmer). Cytotoxic compounds were defined as those that yielded a curve class of -1.1, -1.2, -2.1, -2.2, -2.3, or -2.4, a maximum response of >50% and an AC50 of < 10 uM. Cherry-picked hits from screening analysis were tested with both the KB pair of cell lines, and the pcDNA (empty vector control) and MDR-19 (P-gp overexpressing) pair were tested, in the absence and presence of tariquidar.
In general terms: In qHTS, concentration-response curves come from the screen itself.

The nature of test [2]: P-glycoprotein substrates identified in KB-8-5-11 adenocarcinoma cell line, qHTS therapeutic library screen (AID 1346987). Note: nearly all actives have a fitted effect of over 65% in size. Note: potency is the fitted concentration of half-maximal effect. An outline of the steps: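 Human cervical adenocarcinoma KB-8-5-11 cells, selected in colchicine to over-express P-gp and assayed without it, were exposed for 72 h to titrated compounds. An ATP-based luminescent viability signal gave AC50.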
Test [3] is described as follows: NS1 protein of Zika virus - qHTS assay to identify small molecule inhibitors in human HEK 293 cells (AID 1347053). Note: series mostly up to about 46 µM; nearly all actives have a fitted effect of over 55% in size. An outline of the steps: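 Read-out is a two-antibody TR-FRET for ZIKV NS1, normalized between uninfected cells and infected cells. Compound added 1 h before MR766 infection at MOI 0.5; human HEK 293 cells incubated 24 h, 37 C.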
The nature of test [4]: qHTS for Inhibitors of the Functional Ribonucleoprotein Complex (vRNP) of Lassa (LASV) Arenavirus: LASV Primary Screen - GLuc reporter signal (AID 1347082; calls by dose curve; tested in HEK293 reporter line; note: nearly all actives have a fitted effect of over 60% in size; note: potency is the fitted concentration of half-maximal effect).
Test [5] is described as follows: Natriuretic polypeptide receptor (hNpr1) antagonism - Pilot counterscreen GloSensor control cell line (AID 1347045; calls by dose curve; note: potency is the fitted concentration of half-maximal effect). An outline of the steps: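 The SNP-driven cGMP luminescence signal (50 uM, 20 min, room temperature) was measured in GloSensor HEK293 control cells. Compounds were tested as a LOPAC titration series and preincubated for 30-50 min.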
Background: The purpose of a counterscreen is to sort out artefacts and off-target activity.

Test [6] concerns the target Atrial natriuretic peptide receptor 1 (Homo sapiens) (UniProt P16066). In words: Natriuretic polypeptide receptor (hNpr1) antagonism - Pilot screen (AID 1347049; calls by dose curve;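 note: HEK293 cells with hNpr1 and GloSensor cGMP luciferase stimulated by 0.1 nM hNppA; agonist-evoked cGMP luminescence read 20 min after hNppA addition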; note: potency is the fitted concentration of half-maximal effect). An outline of the steps: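 Cells expressing receptor plus cGMP biosensor are seeded and incubated overnight at 37C, then loaded with GloSensor reagent (2% final) at room temperature for 2 h. Library compounds go on for 30 min. A pre-read precedes agonist (hNppA, 0.1 nM final) and a 20-min readout.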

The target of test [7] is Atrial natriuretic peptide receptor 2 (Homo sapiens) (UniProt P20594). Briefly: Natriuretic polypeptide receptor (hNpr2) antagonism - Pilot subtype selectivity assay (AID 1347050; calls by dose curve; note: potency is the fitted concentration of half-maximal effect). In outline: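 Read-out: GloSensor luminescence (CCD imager), baseline vs post-stimulation. HEK293 cells expressing hNpr2; compounds pre-incubated 30-50 min at ambient temperature; hNppC 1 nM final, 20 min.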
Sequence of Atrial natriuretic peptide receptor 2 (Homo sapiens) (P20594 whole entry, looked up): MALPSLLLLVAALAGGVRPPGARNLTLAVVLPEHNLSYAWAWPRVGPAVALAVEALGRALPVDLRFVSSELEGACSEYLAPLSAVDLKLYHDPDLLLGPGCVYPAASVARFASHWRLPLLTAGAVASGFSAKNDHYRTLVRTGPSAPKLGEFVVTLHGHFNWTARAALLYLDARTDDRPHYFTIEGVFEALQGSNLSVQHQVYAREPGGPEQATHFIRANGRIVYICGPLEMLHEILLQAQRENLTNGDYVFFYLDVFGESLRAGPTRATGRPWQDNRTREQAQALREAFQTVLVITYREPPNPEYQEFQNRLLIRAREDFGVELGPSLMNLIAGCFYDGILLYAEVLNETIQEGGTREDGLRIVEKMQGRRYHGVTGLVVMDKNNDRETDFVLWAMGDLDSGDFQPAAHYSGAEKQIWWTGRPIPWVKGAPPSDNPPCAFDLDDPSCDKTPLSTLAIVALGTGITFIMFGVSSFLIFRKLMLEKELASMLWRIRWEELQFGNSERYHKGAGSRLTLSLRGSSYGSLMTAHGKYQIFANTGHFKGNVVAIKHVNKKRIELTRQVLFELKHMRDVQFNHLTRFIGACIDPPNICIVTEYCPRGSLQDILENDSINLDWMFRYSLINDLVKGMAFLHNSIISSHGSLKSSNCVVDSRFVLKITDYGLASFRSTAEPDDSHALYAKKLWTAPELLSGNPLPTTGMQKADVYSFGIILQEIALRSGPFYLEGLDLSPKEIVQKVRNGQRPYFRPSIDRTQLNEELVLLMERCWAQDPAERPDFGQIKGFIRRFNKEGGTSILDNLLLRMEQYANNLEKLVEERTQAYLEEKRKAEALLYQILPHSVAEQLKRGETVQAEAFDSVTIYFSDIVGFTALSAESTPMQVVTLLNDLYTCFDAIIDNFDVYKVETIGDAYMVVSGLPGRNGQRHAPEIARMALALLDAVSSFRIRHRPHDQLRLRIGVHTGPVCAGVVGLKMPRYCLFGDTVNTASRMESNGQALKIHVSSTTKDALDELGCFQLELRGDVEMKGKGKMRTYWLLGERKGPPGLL

For test [8], the target named is T1, Tyrosine-protein phosphatase non-receptor type substrate 1 (Homo sapiens) + Leukocyte surface antigen CD47 (Homo sapiens) (UniProt P78324+Q08722). In words: CD47-SIRPalpha protein protein interaction - HTRF assay qHTS validation (AID 1347058; active = well fitted curve in the direction sought with a large enough effect in the signal ratio, not every such curve was filed as active; the % refers to the signal ratio; note: series mostly up to about 38 µM). In outline: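 Soluble extracellular domains (6His-CD47, Avi-tag-biotinylated SIRPalpha) in PBS pH 7.4 with 0.05% IGEPAL CA-630. Compounds were preincubated 30 min at RT with CD47 and anti-His-Eu, then SIRPalpha and SAV-XL665 were added. TR-FRET 665/615 ratio.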
T1 sequence (P78324 whole entry, looked up, the tested form may be a part): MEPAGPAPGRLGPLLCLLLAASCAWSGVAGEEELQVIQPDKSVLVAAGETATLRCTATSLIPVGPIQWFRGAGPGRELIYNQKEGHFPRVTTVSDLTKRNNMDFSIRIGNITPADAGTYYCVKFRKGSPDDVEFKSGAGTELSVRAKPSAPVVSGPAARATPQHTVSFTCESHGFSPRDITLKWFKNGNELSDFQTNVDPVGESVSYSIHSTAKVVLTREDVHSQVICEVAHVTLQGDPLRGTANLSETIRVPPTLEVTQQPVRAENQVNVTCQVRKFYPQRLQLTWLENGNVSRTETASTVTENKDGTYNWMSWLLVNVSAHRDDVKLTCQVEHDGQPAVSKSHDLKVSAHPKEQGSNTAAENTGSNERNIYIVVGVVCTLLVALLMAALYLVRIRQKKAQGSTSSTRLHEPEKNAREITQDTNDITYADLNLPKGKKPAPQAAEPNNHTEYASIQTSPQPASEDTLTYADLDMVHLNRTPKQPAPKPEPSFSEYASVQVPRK
T1 sequence (Q08722 whole entry, looked up, the tested form may be a part): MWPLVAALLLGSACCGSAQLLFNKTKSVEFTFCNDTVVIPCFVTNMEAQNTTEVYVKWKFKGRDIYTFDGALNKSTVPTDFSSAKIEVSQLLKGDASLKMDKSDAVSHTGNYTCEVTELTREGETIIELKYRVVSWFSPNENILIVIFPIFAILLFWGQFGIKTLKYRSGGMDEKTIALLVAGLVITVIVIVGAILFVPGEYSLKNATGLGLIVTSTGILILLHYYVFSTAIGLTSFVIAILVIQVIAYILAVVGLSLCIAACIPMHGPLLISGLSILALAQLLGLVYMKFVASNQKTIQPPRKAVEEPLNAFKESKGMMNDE
A general note: In TR-FRET formats the signal depends on donor and acceptor labels being close together.

In test [9] the target is T1, Tyrosine-protein phosphatase non-receptor type substrate 1 (Homo sapiens) + Leukocyte surface antigen CD47 (Homo sapiens). In words: CD47-SIRPalpha protein protein interaction - Alpha assay qHTS validation (AID 1347059).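 Note: bead proximity luminescence from CD47 binding SIRPalpha after compound preincubation with SIRPalpha.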 In outline: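 In PBS (pH 7.4) with 0.05% IGEPAL CA-630, compound is preincubated with biotin-Avi-SIRPalpha ectodomain before His-CD47 ectodomain and affinity beads are added. Light-protected room-temperature incubations; AlphaScreen readout.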

The target of test [10] is Parathyroid hormone/parathyroid hormone-related peptide receptor (Homo sapiens) (UniProt Q03431). In words: qHTS for PTHR1 Agonists: Optimization Screen against the NCGC LOPAC library (AID 1347079).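 Note: GloSensor cAMP luminescence in HEK-293 GP2 cells expressing human PTHR1 with IBMX.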 An outline of the steps: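 Signal increase flags agonism. GP2 cells, derived from HEK-293, express human PTHR1 and a GloSensor cAMP construct.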
Sequence of Parathyroid hormone/parathyroid hormone-related peptide receptor (Homo sapiens) (Q03431 whole entry, looked up): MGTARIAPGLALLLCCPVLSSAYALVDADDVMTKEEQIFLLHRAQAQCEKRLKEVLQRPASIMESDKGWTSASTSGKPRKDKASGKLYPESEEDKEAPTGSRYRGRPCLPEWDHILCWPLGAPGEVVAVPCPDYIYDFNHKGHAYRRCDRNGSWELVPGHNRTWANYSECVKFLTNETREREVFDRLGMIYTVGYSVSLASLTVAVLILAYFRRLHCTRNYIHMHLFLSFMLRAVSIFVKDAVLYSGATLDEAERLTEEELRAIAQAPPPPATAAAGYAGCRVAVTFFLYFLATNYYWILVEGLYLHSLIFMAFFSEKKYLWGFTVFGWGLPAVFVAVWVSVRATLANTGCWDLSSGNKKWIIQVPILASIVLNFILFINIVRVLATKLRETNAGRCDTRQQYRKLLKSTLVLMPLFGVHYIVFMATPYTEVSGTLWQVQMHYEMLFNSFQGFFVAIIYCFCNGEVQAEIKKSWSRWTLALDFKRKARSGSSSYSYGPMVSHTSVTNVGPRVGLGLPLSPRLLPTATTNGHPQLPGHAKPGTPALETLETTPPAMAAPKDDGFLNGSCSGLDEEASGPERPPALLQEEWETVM

Structures are written as SMILES. Several values for one entry are separate records, joined by “and”; a condition that tells them apart may be missing. Identical values can stand only once. Results filed as inconclusive are left out. Activity calls are given as the source filed them. Unless noted, calls come from the whole dose curve; as a rule, active = well fitted curve in the direction sought with a large enough effect; inconclusive = small, poorly fitted or top-dose-only effect, or another doubt; inactive = no such curve, though single readings can be large; an effect the other way counts as inactive or inconclusive.

Sequence of Atrial natriuretic peptide receptor 1 (Homo sapiens) (P16066 whole entry, looked up): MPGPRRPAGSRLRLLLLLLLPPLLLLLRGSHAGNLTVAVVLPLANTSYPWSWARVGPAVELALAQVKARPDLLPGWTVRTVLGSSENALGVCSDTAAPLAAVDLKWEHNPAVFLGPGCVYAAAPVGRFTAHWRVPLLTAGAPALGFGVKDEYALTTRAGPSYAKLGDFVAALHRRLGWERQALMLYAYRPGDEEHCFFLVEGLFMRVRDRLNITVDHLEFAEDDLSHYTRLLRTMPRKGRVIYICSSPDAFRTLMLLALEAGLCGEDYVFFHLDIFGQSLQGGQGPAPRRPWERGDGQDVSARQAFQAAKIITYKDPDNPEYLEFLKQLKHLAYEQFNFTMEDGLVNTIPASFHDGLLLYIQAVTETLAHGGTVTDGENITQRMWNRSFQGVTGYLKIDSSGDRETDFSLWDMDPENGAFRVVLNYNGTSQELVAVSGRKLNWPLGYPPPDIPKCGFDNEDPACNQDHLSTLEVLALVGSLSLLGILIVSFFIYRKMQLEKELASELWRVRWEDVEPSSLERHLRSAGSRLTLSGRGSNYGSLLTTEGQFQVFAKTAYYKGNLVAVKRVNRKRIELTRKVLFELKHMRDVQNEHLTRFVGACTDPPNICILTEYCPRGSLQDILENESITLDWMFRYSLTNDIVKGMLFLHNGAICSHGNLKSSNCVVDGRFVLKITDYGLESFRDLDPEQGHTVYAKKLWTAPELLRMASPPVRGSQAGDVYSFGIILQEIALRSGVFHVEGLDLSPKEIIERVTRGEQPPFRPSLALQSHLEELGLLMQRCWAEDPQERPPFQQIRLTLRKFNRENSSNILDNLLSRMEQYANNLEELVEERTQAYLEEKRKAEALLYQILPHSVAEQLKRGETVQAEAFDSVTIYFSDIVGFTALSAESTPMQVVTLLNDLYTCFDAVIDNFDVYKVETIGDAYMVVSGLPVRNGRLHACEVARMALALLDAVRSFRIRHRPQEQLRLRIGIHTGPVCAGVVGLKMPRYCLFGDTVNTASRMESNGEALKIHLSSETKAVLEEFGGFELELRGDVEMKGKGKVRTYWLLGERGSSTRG

In the case of `Cc1cc(SCc2sc(-c3ccc(C(F)(F)F)c(F)c3)nc2C)ccc1OCC(=O)O`, the Potency result in test [1], in test [2], in test [3] and in test [4] was “inactive” in each case.
Regarding `O=C(O)P(=O)(O)O`, the Potency entry in [1], in [2] and in test [4] was “inactive” in each case.
As to `CCC1(C2=NCCN2)Cc2ccccc2O1` (stereo not drawn), the Potency result in [2], in test [5], in test [6], in test [7], in test [3] and in test [4] was “inactive” each time. In addition, the result in [8], in test [9] and in test [10] was inactive.
`Cn1cc(C2=C(c3cn(C4CCN(Cc5ccccn5)CC4)c4ccccc34)C(=O)NC2=O)c2ccccc21`: the Potency entry in test [1], in test [2], in test [3] and in [4] was “inactive” throughout.
Regarding `COC[C@H]1OC(=O)c2coc3c2[C@@]1(C)C1=C(C3=O)C2CCC(=O)[C@@]2(C)C[C@H]1OC(C)=O` (stereo partly drawn), the Potency result in test [1], in [2], in test [5], in test [6], in test [7] and in test [3] was “inactive” in each case. In test [4], the Potency entry is “inactive”. Also, the result in test [8], in [9] and in test [10] was inactive.
With `CCCN1CCC[C@@H]2Cc3nc(N)ncc3C[C@H]21`, the Potency result in [2], in test [5], in [6], in test [7], in test [3] and in test [4] was “inactive” in each case. Moreover, the outcome in [8], in [9] and in [10] was inactive.
Regarding `C=C(C)[C@H]1Cc2c(ccc3c2O[C@@H]2COc4cc(OC)c(OC)cc4[C@@H]2C3=O)O1`, the Potency is 13 nM (active) and 2.64 µM (active) in [2]; 117 nM (active) in test [5]; 135 nM (active) in test [6]; 82.6 nM (active) in [7]; 1090 nM (active) in test [4]. Moreover, in [3], the Potency result was “inactive”. Besides, the outcome in test [8] and in test [10] was inactive.
For the compound `Cc1ccc(S(=O)(=O)N[C@@H](CCCCN)C(=O)CCl)cc1`, the Potency result in test [2], in [5], in test [6], in test [7], in test [3] and in test [4] was “inactive” each time. The outcome in test [8], in [9] and in test [10] was inactive.
Consider `C[C@H]1O[C@@H](O[C@H]2[C@@H](O)C[C@H](O[C@H]3[C@@H](O)C[C@H](O[C@H]4CC[C@@]5(C)[C@H](CC[C@@H]6[C@@H]5CC[C@]5(C)[C@@H](C7=CC(=O)OC7)CC[C@]65O)C4)O[C@@H]3C)O[C@@H]2C)C[C@H](O)[C@@H]1O`, for which the Potency in [2] is 65.1 nM (active) and 76.9 nM (active). For the same compound, the Potency entry in test [3] was “inactive”.
As to `NCC1(CC(=O)O)CCCCC1`, the Potency entry in test [2], in [5], in test [6], in test [7], in test [3] and in test [4] was “inactive” throughout. The outcome in [8], in [9] and in [10] was inactive.
For `Cc1sc2c(c1C)C(c1ccc(Cl)cc1)=N[C@@H](CC(=O)OC(C)(C)C)c1nnc(C)n1-2`, in [2], the Potency was 469 nM (active).
Regarding `CC(O)(CS(=O)(=O)c1ccc(F)cc1)C(=O)Nc1ccc(C#N)c(C(F)(F)F)c1` (stereo not drawn), the Potency result in test [2], in test [6], in test [7], in [3] and in [4] was “inactive” throughout. In addition, the result in test [8], in test [9] and in [10] was inactive.
In the case of `CC[C@@H](CO)NC(=O)[C@@H]1C=C2c3cccc4c3c(cn4C)C[C@H]2N(C)C1`, in [2], the Potency was 20600 nM (active). Also, the Potency result in [5], in [6], in test [7] and in test [4] was “inactive” in each case. Also, the outcome in test [9] and in test [10] was inactive.
